This note sets out measurements from PubChem BioAssay (NCI).

This is part of a sample that, as a whole, favours compounds with a hit. Of some 83,000 tested, about 20% had one in any assay.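 Assay: single dose, 48 h. Readout: percent growth (0 = no net growth; negative = cell death). Active: <10.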 Values without a mark were called inactive. Activity calls are given as the source filed them.

Some test systems named below: T-47D breast; BT-549 breast; MDA-MB-435 melanoma; SW-620 colon; MCF7 breast; HCT-116 colon; HCC-2998 colon; KM12 colon.
Holding throughout (assay): NCI-60 one-dose screen, 48 h (100 = growth as untreated, 0 = no growth, -100 = all killed)
Holding throughout (conditions): 10 µM unless noted

Take `CC1=C[C@H]2c3c(c(O)c(O)c4oc5c(C)cccc5c(=O)c34)[C@H](c3cc(O)c(O)c4oc5c(C)cccc5c(=O)c34)[C@H]2C(C)(C)C1`: the growth with T-47D breast was 13.7%; in the experiment on BT-549 breast it was 27.2%; in the experiment on MDA-MB-435 melanoma, -17.3% (active); in the experiment with SW-620 colon, 18.7%; with MCF7 breast, 9.38% (active); in the experiment on HCT-116 colon, 1.97% (active). In addition, the growth with HCC-2998 colon was 11.2%; with KM12 colon, 7.31% (active).

As for `CNC(=O)c1cc(Oc2ccc(NC(=O)Nc3ccc(Cl)c(OC(F)(F)F)c3)c(F)c2)ccn1`, the growth was -2.82% (active) in the experiment with T-47D breast; 60.4% in the experiment on BT-549 breast; 19.4% in the experiment on MDA-MB-435 melanoma; 43.1% in the experiment on SW-620 colon; 17.1% in the experiment on MCF7 breast; 14% with HCT-116 colon. Further, the growth is 39% in the experiment on HCC-2998 colon and 13.3% in the experiment with KM12 colon.

For `Cc1nn(-c2ccc(F)cc2)c2ncnc(Nc3ccc(NC(=O)Nc4ccc(Cl)c(C(F)(F)F)c4)cc3)c12`, the growth in the experiment on T-47D breast is 2.53% (active); in the experiment with BT-549 breast, 57.9%; with MDA-MB-435 melanoma it was 40.1%; in the experiment with SW-620 colon it was 19.9%; in the experiment on MCF7 breast it was 12.8%; in the experiment with HCT-116 colon, 32.1%. Moreover, the growth with HCC-2998 colon is 22.2%; in the experiment with KM12 colon, 14.7%.

With `CC(C)C[C@@H](NC(=O)[C@@H](Cc1ccccc1)NC(=O)c1cnccn1)B1Oc2ccc(C[C@H](NC(=O)[C@H](Cc3ccc4c(c3)OB([C@@H](CC(C)C)NC(=O)[C@@H](Cc3ccccc3)NC(=O)c3cnccn3)O4)NC(=O)[C@@H](N)CC3CCC4OB([C@@H](CC(C)C)NC(=O)[C@@H](CC5CCCCC5)NC(=O)C5CNCCN5)OC4C3)C(=O)NCCCC[C@@H]3NC(=O)[C@@H](Cc4ccccc4)NC(=O)[C@H](CC(=O)O)NC(=O)CNC(=O)[C@H](CCCNC(=N)N)NC3=O)cc2O1` (stereo not given in full), the growth in the experiment on T-47D breast is -57.8% (active); in the experiment on BT-549 breast, -66.8% (active); with MDA-MB-435 melanoma, -74.7% (active); in the experiment on SW-620 colon it was -49.5% (active); with MCF7 breast, -43.9% (active); in the experiment with HCT-116 colon it was -69.2% (active). Also, the growth in the experiment on HCC-2998 colon was -95.7% (active); in the experiment with KM12 colon it was -51.5% (active).

`CC1=CC(=NN=c2cc(C)n([O-])c(C)c2)C=C(C)[N+]1=O`: the growth with T-47D breast is 43.9%; in the experiment on BT-549 breast, 75.1%; in the experiment on MDA-MB-435 melanoma, 85.9%; in the experiment with SW-620 colon it was 101%; in the experiment with MCF7 breast it was 19.3%; with HCT-116 colon, 83.1%. The figures for the growth in the experiment on HCC-2998 colon and with KM12 colon were 63.2% and 95.3%, respectively.

Take `COc1ccc(N=Nc2nccs2)c(O)c1`: the growth was 36.5% in the experiment on T-47D breast; 74.1% with BT-549 breast; 58.7% in the experiment on MDA-MB-435 melanoma; 34.4% in the experiment with SW-620 colon; 20.4% in the experiment with MCF7 breast; 22.3% in the experiment on HCT-116 colon. Besides, the growth was 60.8% in the experiment with HCC-2998 colon and 33.3% in the experiment on KM12 colon.

Take `Cc1ccccc1COc1ccc(-c2ccnn2-c2ccc(Cl)cc2)cc1`: the growth with T-47D breast was 65.4%; in the experiment with BT-549 breast, 75%; with MDA-MB-435 melanoma, 0.81% (active); with SW-620 colon, 29.7%; with MCF7 breast, 31.9%; in the experiment with HCT-116 colon, 38.1%. Moreover, the growth is 89.1% with HCC-2998 colon and 50.7% in the experiment on KM12 colon.

On to `C=C(C)[C@@H]1CC[C@]2(C(N)=O)CC[C@]3(C)[C@H](CC[C@@H]4[C@@]5(C)C/C(=C/c6ccco6)C(=O)C(C)(C)[C@@H]5CC[C@]43C)[C@@H]12`, for which the growth in the experiment on T-47D breast is 80%; in the experiment on BT-549 breast, 108%; with MDA-MB-435 melanoma, 98%; in the experiment with SW-620 colon, 105%; in the experiment with MCF7 breast, 79.8%; with HCT-116 colon, 83.3%. The growth in the experiment with HCC-2998 colon is 117%; in the experiment on KM12 colon it was 97.6%.

As to `Oc1ccc(N=Cc2ccccc2O)cc1`, the growth with T-47D breast was 89.4%; in the experiment with BT-549 breast, 78.3%; with MDA-MB-435 melanoma it was 110%; with SW-620 colon, 99.1%; in the experiment on MCF7 breast, 92.8%; with HCT-116 colon, 98.8%. The results for the growth in the experiment with HCC-2998 colon and in the experiment with KM12 colon were 116% and 88.8%, respectively.

In the case of `O=[N+]([O-])c1ccccc1/C=N\NC(=S)N/N=C/c1ccccc1[N+](=O)[O-]`, the growth with T-47D breast was 61%; in the experiment on BT-549 breast, 47.4%; with MDA-MB-435 melanoma it was -1.94% (active); in the experiment with SW-620 colon it was 23.9%; in the experiment on MCF7 breast, 58.9%; with HCT-116 colon it was 18.9%. The growth with HCC-2998 colon was 73.5%; in the experiment with KM12 colon, 17%.

As to `Cc1ccc2c(C(C[N+](=O)[O-])c3ccco3)c(-c3ccccc3)[nH]c2c1` (stereo not given), the growth with T-47D breast is 16.1%; in the experiment with BT-549 breast, 53.3%; with MDA-MB-435 melanoma, -34% (active); in the experiment on SW-620 colon, 17.1%; in the experiment on MCF7 breast it was 16.5%; with HCT-116 colon, 19.6%. For the same compound, the growth in the experiment with HCC-2998 colon was 70%; in the experiment on KM12 colon it was 20.2%.

Take `COc1ccc(-c2n[nH]nc2-c2csc3ccccc23)cc1OC`: the growth was 28.5% in the experiment with T-47D breast; 16.9% in the experiment on BT-549 breast; -31.8% (active) in the experiment on MDA-MB-435 melanoma; 21.3% in the experiment on SW-620 colon; 17.1% in the experiment on MCF7 breast; 22.4% in the experiment on HCT-116 colon. For the same compound, the growth is 72.1% with HCC-2998 colon and 27.6% with KM12 colon.

Turning to `O=C1/C(=C/c2ccc3c(c2)OCO3)SC(=S)N1CCc1ccc(O)cc1`, the growth in the experiment with T-47D breast was 59.2%; with BT-549 breast, 96.6%; with MDA-MB-435 melanoma, 94%; in the experiment on SW-620 colon, 111%; with MCF7 breast, 112%; in the experiment with HCT-116 colon, 101%. The growth in the experiment with HCC-2998 colon was 103%; in the experiment with KM12 colon, 86.3%.

As for `CCc1nnc(CNc2ccc(Cl)cc2)o1`, the growth was 93.9% in the experiment with T-47D breast; 96.4% in the experiment with BT-549 breast; 101% in the experiment on MDA-MB-435 melanoma; 97.7% in the experiment on SW-620 colon; 91.3% in the experiment with MCF7 breast; 96.1% with HCT-116 colon. Besides, the growth with HCC-2998 colon was 97.6%; in the experiment on KM12 colon, 101%.

Regarding `COc1ccc(S(=O)(=O)N2CCCCCC2)cc1NC(=O)c1[nH]c(C)c2c1CCCCC2=O`, the growth is 9.29% (active) in the experiment with T-47D breast; 42.2% in the experiment on BT-549 breast; 25.6% with MDA-MB-435 melanoma; 60.8% in the experiment with SW-620 colon; 17.9% in the experiment with MCF7 breast; 23.8% in the experiment with HCT-116 colon. Further, the results for the growth with HCC-2998 colon and in the experiment with KM12 colon were 20.2% and 32.8%, respectively.
